# Measurements taken from ChEMBL document CHEMBL3988442, “University of Dundee, Small-Polar-MMV Screening Library” (2021).
# Screen size: about 66,000 compounds; about 960 (1.5%) showed an effect of 50% or more. Many of the other results were omitted from the sample, so strong results are more common in it than they were.
# System: Trypanosoma brucei
# Test: Trypanosoma brucei 72 hour study
# Type: functional, organism-based
# Design: scale not given: in the data most compounds retested in dose-response had high values
structure (smiles),measurement,setting,value
O[C@]12CC[C@H](CC1)N(Cc1ccc(F)cc1)C2CN1CCOCC1 (some centres not stated),Percent Effect,"30.3 µM, […]",-19.63%
CN(c1ncc(C(=O)Nc2ccccc2)c(N)n1)C1CCCCC1,Percent Effect,"30.3 µM, […]",1.024%
Cc1ccc(N2CCC3(CN(Cc4ccncc4)CCC3(F)F)C2)nn1.O=C(O)C(F)(F)F.O=C(O)C(F)(F)F (configuration not stated),Percent Effect,"30.3 µM, […]",-39.6%
CN(C)CCNC(=O)C1Cc2nc(-c3ccsc3)sc2N1CC1CC1.O=C(O)C(F)(F)F (configuration not stated),Percent Effect,"30.3 µM, […]",5.041%
CCN1CCCC(O)(c2nc(C)c(CCOc3ccc(F)cc3)s2)CC1 (configuration not stated),Percent Effect,"30.3 µM, […]",-11.99%
COc1ccc(N2CCN(C(=O)[C@H]3[C@@H]4CNC[C@@H]43)CC2(C)C)cc1,Percent Effect,"30 µM, 30.03 µM",-58.92%
CCn1ccnc1CN1CCCC(CO)(Cc2cccc(OC)c2)C1 (configuration not stated),Percent Effect,"30 µM, 30.03 µM",-22.09%
CN(C)C(=O)COC[C@H]1CC[C@@H]2[C@@H](CCN2Cc2ccco2)O1.O=C(O)C(F)(F)F,Percent Effect,"30 µM, 30.03 µM",-23.12%
CN1CC[C@]2(CN(CC3CCOCC3)C[C@H]2c2ccccc2)C1=O.O=C(O)C(F)(F)F,Percent Effect,"30.3 µM, […]",-1.885%
O=C(Nc1cnccn1)[C@@H]1CCO[C@@H]2CCN(Cc3ccsc3)C[C@@H]21.O=C(O)C(F)(F)F,Percent Effect,"30.3 µM, […]",-603.1%
CN1CC[C@]2(CN(CC3CCOC3)C[C@H]2c2ccccc2)C1=O.O=C(O)C(F)(F)F (some centres not stated),Percent Effect,"30.3 µM, […]",-23.92%
CCc1ccc(S(=O)(=O)N2Cc3c(CN(C)C)nn(C)c3C2)cc1.O=C(O)C(F)(F)F,Percent Effect,"30.3 µM, […]",-1.293%
CC(C)Oc1cc(N2C[C@@H](C)O[C@@H](C)C2)nc(N)n1,Percent Effect,"30.3 µM, […]",-11.25%
COc1cc(C2Nc3cc(Cl)ccc3C3=NCCN32)cc(OC)c1OC (configuration not stated),Percent Effect,"30.3 µM, […]",19.53%
COc1cc(C(=O)NCC2(N(C)C)CCN(C)CC2)c2ccccc2n1,Percent Effect,"30.3 µM, […]",-18.58%
CSCc1cc(F)ccc1CNC(=O)N1CCC(CO)CC1,Percent Effect,"30 µM, 30.03 µM",-59.11%
CC(C)CC(=O)N1CC(=O)c2sc(Nc3ccc(F)cc3)nc2C1,Percent Effect,"30.3 µM, […]",-26.14%
CC1=CC[C@@H]2CN(C(=O)c3ccc(-c4nnn(C)n4)cc3)C[C@@H]2C1,Percent Effect,"30 µM, 30.03 µM",59.61%
O=C(c1ccc(-c2cc[nH]n2)cc1)N1CC[C@H](CO)[C@H](O)C1,Percent Effect,"30 µM, 30.03 µM",0.05802%
CN(C)c1nc2c(c(N3CCc4ccccc4C3)n1)CCNC2,Percent Effect,"30 µM, 30.03 µM",100.4%
Nc1cc(-c2c[nH]nc2C2CCN(C(=O)C3CCCC3)C2)ccn1 (configuration not stated),Percent Effect,"30.3 µM, […]",38.23%
Cc1cc(N2CCc3cncnc3C2)n2nc(C(F)(F)F)nc2n1,Percent Effect,"30 µM, 30.03 µM",-22.1%
CC(C)(N)C(=O)N1CCCC(C(=O)c2ccc(C(C)(C)C)cc2)C1 (configuration not stated),Percent Effect,"30.3 µM, […]",89.7%
CNc1cccc(CC2COCCN(C(=O)c3cccnc3)C2)n1 (configuration not stated),Percent Effect,"30.3 µM, […]",5.622%
O=C(CN1CC(c2nc(C3CC3)no2)C1)N1CCOCC1.O=C(O)C(=O)O,Percent Effect,"30 µM, 30.03 µM",47.84%
Cc1nc(NC(=O)C2CCCN(C(=O)C3CC3)C2)sc1C (configuration not stated),Percent Effect,"30 µM, 30.03 µM",-11.09%
CNCCNc1ccc(-c2nc(-c3cccc(OC)c3OC)no2)cn1,Percent Effect,"30 µM, 30.03 µM",17.24%
Cc1cccc(-c2cc(-c3c(C)nn(CCO)c3C)c(C#N)c(N)n2)c1,Percent Effect,"30.3 µM, […]",57.96%
Cc1nn(C(C)C)c(C)c1CN1CCN(C2CCCCC2)C(=O)C1.O=C(O)CC(O)(CC(=O)O)C(=O)O,Percent Effect,"30.3 µM, […]",-4.336%
Cc1nc(CN2CCCC(CCc3ccccc3C(F)(F)F)C2)co1 (configuration not stated),Percent Effect,"30.3 µM, […]",52.02%
CC(=O)Nc1ccc(CCC2(NC(=O)C3CC3)CCCCC2)cn1,Percent Effect,"30.3 µM, […]",1.37%
Cc1ccc2c(n1)N(Cc1cccnc1)CCN(C1CCOCC1)C2.O=C(O)C(F)(F)F.O=C(O)C(F)(F)F.O=C(O)C(F)(F)F,Percent Effect,"30 µM, 30.03 µM",-18.41%
COCCn1cc(NC(=O)NCC(c2cccc(F)c2)N(C)C)cn1 (configuration not stated),Percent Effect,"30.3 µM, […]",9.218%
C1CC(N2C[C@@H]3COC[C@]3(COCC3CCOCC3)C2)C1.O=C(O)C(F)(F)F,Percent Effect,"30.3 µM, […]",-71.78%
COCC(O)CN(C)c1cc(C(F)(F)F)nc(-c2cccnc2)n1 (configuration not stated),Percent Effect,"30 µM, 30.03 µM",57.96%
Cl.O=C1CC2(CCCNC2)C(=O)N1Cc1ccc(Cl)cc1 (configuration not stated),Percent Effect,"30.3 µM, […]",7.931%
CN(CCc1ccccn1)C(=O)c1cccs1.Cl,Percent Effect,"30 µM, 30.03 µM",-41.89%
c1ccc(-c2nc3c(c(NCc4n[nH]c5c4CCC5)n2)CCNC3)cc1,Percent Effect,"30 µM, 30.03 µM",50.77%
COc1ccc(F)c(-c2ncccc2C(=O)N2C[C@H]3CC[C@@H]2C3)c1,Percent Effect,"30 µM, 30.03 µM",-6.323%
CN(Cc1cccnc1)[C@@H]1CN(C(=O)NC2CC2)[C@@H]2CCCO[C@H]12.O=C(O)C(F)(F)F.O=C(O)C(F)(F)F,Percent Effect,"30.3 µM, […]",-11.25%
CCc1ccc(NC(=O)N2C[C@H]3C[C@H](C(=O)NC4CCC4)[C@@H](C2)O3)cc1,Percent Effect,"30.3 µM, […]",-16.27%
Cc1ccc(CN2C[C@H](NC(=O)c3nccn3C)[C@H]3OCCC[C@H]32)o1,Percent Effect,"30.3 µM, […]",-18.85%
Cc1noc(CNC(=O)NCCOc2ccc(Cl)cc2)n1,Percent Effect,"30 µM, 30.03 µM",-8.016%
CCN(CC)C1COc2c(cc(Br)c(C)c2Br)C1=O (configuration not stated),Percent Effect,"30.3 µM, […]",52.72%
COc1cccc(Nc2nc(C3CCCNC3)c3sc(C)c(C)n23)c1.Cl (configuration not stated),Percent Effect,"30.3 µM, […]",2.239%
Cc1ccc(C)c(NC(=O)c2cc(S(=O)(=O)N3CCSCC3)c[nH]2)c1,Percent Effect,"30 µM, 30.03 µM",69.72%
N#Cc1cn(C2CC2)c(=O)n(Cc2noc(-c3cccs3)n2)c1=O,Percent Effect,"30.3 µM, […]",18.62%
O=C(Cc1ccccn1)N1CCC2(CC1)CC(Oc1ccccn1)CO2.O=C(O)C(F)(F)F.O=C(O)C(F)(F)F (configuration not stated),Percent Effect,"30 µM, 30.03 µM",23.31%
Cc1ccoc1C(=O)N1C[C@H](OCc2cccnc2)[C@H]2OCCC[C@H]21.O=C(O)C(F)(F)F,Percent Effect,"30 µM, 30.03 µM",55.38%
COC1CCN(C(=O)Cc2csc(-c3ccc(F)cc3)n2)CC1,Percent Effect,"30.3 µM, […]",9.7%
Cc1ccc(C(=O)N2CC(=O)N(Cc3cccs3)CC(O)C2)cc1 (configuration not stated),Percent Effect,"30.3 µM, […]",2.037%
Cc1nc(-c2cc(C(=O)NCCN3CCOCC3)c3ccccn23)cs1.O=C(O)C(F)(F)F,Percent Effect,"30 µM, 30.03 µM",-1.462%
COCCNc1cc(C2CCCNC2)ccn1.Cl (configuration not stated),Percent Effect,"30.3 µM, […]",9.179%
O=C(c1cc(-c2ccn(CC3CC3)n2)n2ccccc12)N1CCCO1,Percent Effect,"30.3 µM, […]",-0.5665%
Cc1ccc(C(=O)N2CCCCC2CNC(N)=O)cc1F (configuration not stated),Percent Effect,"30.3 µM, […]",53.34%
CN1CC2(CCN(C(=O)c3cccnc3)CC2)c2cccc(F)c21.Cl,Percent Effect,"30.3 µM, […]",-15.84%
COC(=O)c1ccc2c(-c3ccnc(N[C@@H](C)CO)n3)c[nH]c2c1,Percent Effect,"30.3 µM, […]",47.11%
Cc1cc(NC(C)c2csc(C)n2)n2nc(C)c(C)c2n1 (configuration not stated),Percent Effect,"30 µM, 30.03 µM",-27.53%
COCC1CC2(CCN(Cc3cccc(C#N)c3)CC2)CN1C(C)C.O=C(O)C(F)(F)F.O=C(O)C(F)(F)F (configuration not stated),Percent Effect,"30 µM, 30.03 µM",-12.65%
CCNC(=O)[C@@H]1C[C@@H](N)CN1Cc1ccc(Sc2ccc(C)cc2)o1,Percent Effect,"30.3 µM, […]",100.1%
Cc1ccccc1-n1ncc(C(C)N)c1C (configuration not stated),Percent Effect,"30.3 µM, […]",-16.93%
CC(C)N(C)Cc1cnc2n1CCN(CCc1ccccc1)C2.O=C(O)C(F)(F)F.O=C(O)C(F)(F)F,Percent Effect,"30 µM, 30.03 µM",55.49%
Cc1ccc(CN2CCC3(CC2)C(=O)N(CC(C)C)CCN3C)s1.O=C(O)C(F)(F)F.O=C(O)C(F)(F)F,Percent Effect,"30.3 µM, […]",-75.61%
O=C(NCCc1ccn(-c2ccc(F)cc2)n1)C1CCCOC1 (configuration not stated),Percent Effect,"30.3 µM, […]",101.3%
CCC1CN(C)c2ccccc2CN1CCn1cncn1 (configuration not stated),Percent Effect,"30 µM, 30.03 µM",56.46%
FC(F)(F)c1ccc(-c2c[nH]c([C@@H]3COCCN3)n2)cc1,Percent Effect,"30 µM, 30.03 µM",11.07%
CN(Cc1ccco1)C1COC2(CCN(Cc3nccs3)CC2)C1.O=C(O)C(F)(F)F.O=C(O)C(F)(F)F (configuration not stated),Percent Effect,"30.3 µM, […]",-7.244%
CCc1n[nH]c(C2CN(C(=O)c3cnc(C)cn3)CCO2)n1 (configuration not stated),Percent Effect,10 µM,-10.87%
Cc1noc(C)c1CN1CCN(CC2CC2)c2ncccc2C1.O=C(O)C(F)(F)F.O=C(O)C(F)(F)F,Percent Effect,"30 µM, 30.03 µM",-2.749%
CNC(=O)C1CCCCN1C(=O)C1CCN(S(C)(=O)=O)CC1 (configuration not stated),Percent Effect,"30.3 µM, […]",4.842%
Cc1nc(Nc2nncs2)cc(C2CNC2)n1.O=C(O)C(F)(F)F,Percent Effect,"30.3 µM, […]",-21.99%
CC(C)NC(=O)N1CCN(CCn2cccn2)c2ncccc2C1.O=C(O)C(F)(F)F,Percent Effect,"30.3 µM, […]",-82.31%
CN(C)CC(=O)N1CCCC2(CCN(c3ccccc3)C2=O)C1.O=C(O)C(F)(F)F (configuration not stated),Percent Effect,"30.3 µM, […]",-9.805%
Cc1noc(C)c1CN1C[C@H](OCc2ccncc2)[C@H]2OCCC[C@H]21.O=C(O)C(F)(F)F.O=C(O)C(F)(F)F,Percent Effect,"30 µM, 30.03 µM",3.056%
CN(C)C(=O)[C@@H]1C[C@@H]2[C@@H](CCN2Cc2nccs2)O1.O=C(O)C(F)(F)F,Percent Effect,"30.3 µM, […]",-77.1%
Cn1ccc(CN2CCCC23CCN(Cc2ccccc2F)CC3)n1.O=C(O)C(F)(F)F.O=C(O)C(F)(F)F,Percent Effect,"30.3 µM, […]",-74.92%
O=C(NC1CC1)N1CCOCC2(CCN(Cc3cccs3)C2)C1.O=C(O)C(F)(F)F (configuration not stated),Percent Effect,"30.3 µM, […]",-9.319%
Cl.c1nn(C2CCCCC2)cc1-c1cncn1CCCN1CCCCC1,Percent Effect,"30.3 µM, […]",-11.05%
Cc1cccc(C(=O)N2CCC3(CCN(c4cnn(C)c4)C3=O)C2)n1.O=C(O)C(F)(F)F (configuration not stated),Percent Effect,"30 µM, 30.03 µM",-10.65%
CC(O)CNc1nc(-c2cccnc2)nc2c1CCC2 (configuration not stated),Percent Effect,"30 µM, 30.03 µM",5.601%
Cl.NC1CCc2nc(-c3cccnc3)nc(Nc3ccc(F)cc3)c2C1 (configuration not stated),Percent Effect,"30.3 µM, […]",100.3%
c1cncc(-c2nc3c(c(NCC4(c5ccncc5)CC4)n2)CCC3)c1,Percent Effect,"30 µM, 30.03 µM",-5.668%
CN(CC1CCCO1)c1nc(-c2cccnc2)nc2c1CCNCC2 (configuration not stated),Percent Effect,"30 µM, 30.03 µM",0.7603%
CCc1noc(CNc2nc(-c3cccnc3)nc3c2CCNCC3)n1,Percent Effect,"30.3 µM, […]",2.358%
CN(C)c1cccc(C(=O)N2CCCC2c2ncc3c(n2)CCNC3)c1.Cl (configuration not stated),Percent Effect,"30.3 µM, […]",-32.8%
CNS(=O)(=O)c1ccc(CNC(=O)N2CCOC(C)C2)cc1 (configuration not stated),Percent Effect,"30.3 µM, […]",-5.397%
Cc1ccc2[nH]c(CNC(=O)C3CC4(CCNCC4)CN3C)nc2c1C (configuration not stated),Percent Effect,"30 µM, 30.03 µM",-11.35%
